Measured values published in the supplement of paper PMC9337992.
± gives the standard deviation of the averaged measurements.

Key:
Assay in all cases: cell proliferation (confluence) relative to DMSO control; higher = less growth inhibition
Conditions in all cases: 5 uM; 6 d
BT549 = system: BT549
Method in brief: (§1)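 Plates with 384 wells were seeded with triple-negative breast cancer cell lines at 500 cells per well, and epigenetic chemical probes in DMSO were added once the cells had attached, at a final 5 μM for 6 d. Imaging used an IncuCyte ZOOM with a ×10 objective in phase-contrast, and analysis used Incucyte 2016 software. With four replicate wells per compound, confluence was normalised to wells holding DMSO alone.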

CAL120 = system: CAL120
Method in brief: as §1

HCC1143 = system: HCC1143
Method in brief: as §1

HCC1395 = system: HCC1395
Method in brief: as §1

HCC153 = system: HCC153
Method in brief: as §1

HCC1806 = system: HCC1806
Method in brief: as §1

HCC38 = system: HCC38
Method in brief: as §1

HCC70 = system: HCC70
Method in brief: as §1

Hs578-T = system: Hs578-T
Method in brief: as §1

MB157 = system: MB157
Method in brief: as §1

SUM149-PT = system: SUM149-PT
Method in brief: as §1

SUM159-PT = system: SUM159-PT
Method in brief: as §1

COc1ccc(CCc2nc3cc(-c4c(C)noc4C)ccc3n2C[C@H](C)N2CCOCC2)cc1Cl
cell proliferation (BT549): 98.71 ± 0.76% | cell proliferation (CAL120): 99.636 ± 0.017% | cell proliferation (HCC1143): 98.527 ± 0.086% | cell proliferation (HCC1395): 99.941 ± 0.031% | cell proliferation (HCC153): 48.7 ± 1.4% | cell proliferation (HCC1806): 82.67 ± 0.12% | cell proliferation (HCC38): 99.927 ± 0.017% | cell proliferation (HCC70): 99.75 ± 0.26% | cell proliferation (Hs578-T): 96.9 ± 1% | cell proliferation (MB157): 90.6 ± 2.1% | cell proliferation (SUM149-PT): 34.4 ± 3.4% | cell proliferation (SUM159-PT): 99.994 ± 0.0041%

CCC(=O)N1CCOc2c(cc(-c3ccc(OC)c(OC)c3)cc2OC[C@H]2CCCN(C)C2)C1
cell proliferation (BT549): 98 ± 1.1% | cell proliferation (CAL120): 98.2 ± 1.5% | cell proliferation (HCC1143): 99.31 ± 0.35% | cell proliferation (HCC1395): 99.981 ± 0.0043% | cell proliferation (HCC153): 65.2 ± 5.7% | cell proliferation (HCC1806): 79 ± 6.8% | cell proliferation (HCC38): 99.89 ± 0.02% | cell proliferation (HCC70): 92.5 ± 7.2% | cell proliferation (Hs578-T): 97.28 ± 0.62% | cell proliferation (MB157): 94.2 ± 4.5% | cell proliferation (SUM149-PT): 29.9 ± 7.1% | cell proliferation (SUM159-PT): 99.985 ± 0.014%

COc1c(C)cc(NC(=O)c2nn(Cc3ccc(F)cc3)c3c2CN(C(=O)c2ccc[nH]2)C[C@]3(C)C(N)=O)cc1C
cell proliferation (BT549): 95.2 ± 2.6% | cell proliferation (CAL120): 98.5 ± 1.5% | cell proliferation (HCC1143): 97.72 ± 0.68% | cell proliferation (HCC1395): 99.916 ± 0.05% | cell proliferation (HCC153): 56.1 ± 5.2% | cell proliferation (HCC1806): 76.3 ± 3.2% | cell proliferation (HCC38): 99.26 ± 0.96% | cell proliferation (HCC70): 99.43 ± 0.33% | cell proliferation (Hs578-T): 98.56 ± 0.55% | cell proliferation (MB157): 93.7 ± 9.7% | cell proliferation (SUM149-PT): 75.6 ± 20% | cell proliferation (SUM159-PT): 99.971 ± 0.051%

O=C(NCC(=O)N1CCCC1)Nc1ccc2cnccc2c1
cell proliferation (BT549): 97.4 ± 1.4% | cell proliferation (CAL120): 98.79 ± 0.98% | cell proliferation (HCC1143): 97.5 ± 2% | cell proliferation (HCC1395): 99.815 ± 0.096% | cell proliferation (HCC153): 63 ± 9.2% | cell proliferation (HCC1806): 82.8 ± 2.7% | cell proliferation (HCC38): 99.873 ± 0.048% | cell proliferation (HCC70): 94.9 ± 5.1% | cell proliferation (Hs578-T): 96.4 ± 1.6% | cell proliferation (MB157): 94.3 ± 5.8% | cell proliferation (SUM149-PT): 76.9 ± 9.1% | cell proliferation (SUM159-PT): 99.995 ± 0.0035%

CCCOc1ccn2c(C(C)=O)cc(-c3ccccc3S(C)(=O)=O)c2c1
cell proliferation (BT549): 99.1 ± 0.35% | cell proliferation (CAL120): 99.03 ± 0.55% | cell proliferation (HCC1143): 98.2 ± 1% | cell proliferation (HCC1395): 99.968 ± 0.022% | cell proliferation (HCC153): 53 ± 5.5% | cell proliferation (HCC1806): 81.9 ± 6.8% | cell proliferation (HCC38): 99.1 ± 0.59% | cell proliferation (HCC70): 92.2 ± 7.6% | cell proliferation (Hs578-T): 97.6 ± 0.9% | cell proliferation (MB157): 76.8 ± 20% | cell proliferation (SUM149-PT): 88.7 ± 8.8% | cell proliferation (SUM159-PT): 99.983 ± 0.013%

COc1cc(-c2cn(C)c(=O)c3cnccc23)c(OC)cc1CN(C)C
cell proliferation (BT549): 99.729 ± 0.064% | cell proliferation (CAL120): 96.7 ± 2% | cell proliferation (HCC1143): 96.9 ± 3.3% | cell proliferation (HCC1395): 99.978 ± 0.01% | cell proliferation (HCC153): 55.9 ± 8.2% | cell proliferation (HCC1806): 65.4 ± 6% | cell proliferation (HCC38): 99.64 ± 0.17% | cell proliferation (HCC70): 96.2 ± 2.6% | cell proliferation (Hs578-T): 98.52 ± 0.23% | cell proliferation (MB157): 88.3 ± 10% | cell proliferation (SUM149-PT): 74.4 ± 19% | cell proliferation (SUM159-PT): 99.991 ± 0.0063%

COc1ccccc1C(=O)Nc1cc2c(cc1N1CCCC1)n(C)c(=O)n2C
cell proliferation (BT549): 97.6 ± 1.7% | cell proliferation (CAL120): 99.2 ± 0.47% | cell proliferation (HCC1143): 98.3 ± 1.9% | cell proliferation (HCC1395): 99.979 ± 0.014% | cell proliferation (HCC153): 62.3 ± 11% | cell proliferation (HCC1806): 77.1 ± 7.8% | cell proliferation (HCC38): 99.66 ± 0.35% | cell proliferation (HCC70): 96.7 ± 3.5% | cell proliferation (Hs578-T): 98.42 ± 0.77% | cell proliferation (MB157): 89.6 ± 12% | cell proliferation (SUM149-PT): 63 ± 8.4% | cell proliferation (SUM159-PT): 99.986 ± 0.0076%

Cn1cc(CCn2cnc(-c3cnn(C)c3)c2-c2ccc(C#N)cc2)cn1
cell proliferation (BT549): 98.99 ± 0.43% | cell proliferation (CAL120): 97.56 ± 0.71% | cell proliferation (HCC1143): 98.1 ± 2.2% | cell proliferation (HCC1395): 99.977 ± 0.017% | cell proliferation (HCC153): 58.1 ± 13% | cell proliferation (HCC1806): 76.7 ± 11% | cell proliferation (HCC38): 99.38 ± 0.67% | cell proliferation (HCC70): 85.1 ± 8.9% | cell proliferation (Hs578-T): 97.89 ± 0.77% | cell proliferation (MB157): 62.6 ± 28% | cell proliferation (SUM149-PT): 92.6 ± 3.4% | cell proliferation (SUM159-PT): 99.988 ± 0.012%

CNCCN1CCC(OCc2ccccc2)CC1
cell proliferation (BT549): 98.25 ± 0.81% | cell proliferation (CAL120): 97.25 ± 0.95% | cell proliferation (HCC1143): 96.6 ± 1.6% | cell proliferation (HCC1395): 99.984 ± 0.0095% | cell proliferation (HCC153): 60.3 ± 10% | cell proliferation (HCC1806): 73.6 ± 7.1% | cell proliferation (HCC38): 99.63 ± 0.28% | cell proliferation (HCC70): 88.5 ± 12% | cell proliferation (Hs578-T): 97.85 ± 0.92% | cell proliferation (MB157): 93.3 ± 5.4% | cell proliferation (SUM149-PT): 72.8 ± 18% | cell proliferation (SUM159-PT): 99.906 ± 0.052%

CN(C)[C@H]1CN(C2CCc3cccc(F)c32)C[C@@H]1c1ccc(N2CCN(S(C)(=O)=O)CC2)cc1 (some centres not stated)
cell proliferation (BT549): 99.839 ± 0.071% | cell proliferation (CAL120): 91.9 ± 3.3% | cell proliferation (HCC1143): 99.22 ± 0.33% | cell proliferation (HCC1395): 99.91 ± 0.14% | cell proliferation (HCC153): 83.7 ± 2.5% | cell proliferation (HCC1806): 99.14 ± 0.58% | cell proliferation (HCC38): 99.71 ± 0.21% | cell proliferation (HCC70): 82.3 ± 13% | cell proliferation (Hs578-T): 97.33 ± 0.62% | cell proliferation (MB157): 91.6 ± 4.3% | cell proliferation (SUM149-PT): 87.8 ± 10% | cell proliferation (SUM159-PT): 99.996 ± 0.0017%

O=C(c1ccc(C(=O)N2CCC(N3CCCC3)CC2)c(Nc2ccccc2)c1)N1CCC(N2CCCC2)CC1
cell proliferation (BT549): 99.63 ± 0.2% | cell proliferation (CAL120): 95.4 ± 2.1% | cell proliferation (HCC1143): 99.64 ± 0.16% | cell proliferation (HCC1395): 99.874 ± 0.068% | cell proliferation (HCC153): 89.5 ± 3.3% | cell proliferation (HCC1806): 99.832 ± 0.085% | cell proliferation (HCC38): 99.81 ± 0.17% | cell proliferation (HCC70): 99.24 ± 0.6% | cell proliferation (Hs578-T): 98.8 ± 0.39% | cell proliferation (MB157): 99.13 ± 0.32% | cell proliferation (SUM149-PT): 89.4 ± 9.2% | cell proliferation (SUM159-PT): 99.998 ± 0.0015%

O=C(/C=C/N1C[C@H]2C[C@@H]1CN2c1ccccn1)c1ccccc1O
cell proliferation (BT549): 99.79 ± 0.1% | cell proliferation (CAL120): 93.4 ± 2.2% | cell proliferation (HCC1143): 99.25 ± 0.15% | cell proliferation (HCC1395): 99.895 ± 0.019% | cell proliferation (HCC153): 87.8 ± 2.8% | cell proliferation (HCC1806): 99.849 ± 0.052% | cell proliferation (HCC38): 99.917 ± 0.014% | cell proliferation (HCC70): 99.13 ± 0.33% | cell proliferation (Hs578-T): 98.15 ± 0.9% | cell proliferation (MB157): 98.9 ± 1% | cell proliferation (SUM149-PT): 29.1 ± 5.7% | cell proliferation (SUM159-PT): 99.994 ± 0.0044%

O=C(NC[C@H](O)CN1CCc2ccccc2C1)c1ccnc(NC2CCC2)c1
cell proliferation (BT549): 81.4 ± 7.7% | cell proliferation (CAL120): 90 ± 7.5% | cell proliferation (HCC1143): 75.1 ± 4.7% | cell proliferation (HCC1395): 99.47 ± 0.48% | cell proliferation (HCC153): 37.2 ± 9.6% | cell proliferation (HCC1806): 37.5 ± 4.5% | cell proliferation (HCC38): 67.8 ± 1.2% | cell proliferation (HCC70): 95 ± 2% | cell proliferation (Hs578-T): 89.7 ± 4.3% | cell proliferation (MB157): 66.5 ± 2.1% | cell proliferation (SUM149-PT): 36.7 ± 2.9% | cell proliferation (SUM159-PT): 99.876 ± 0.038%

Cc1cc(=O)n(C)c2cc(N3C(=O)CC[C@H](NS(=O)(=O)CC(C)C)[C@H]3c3ccc(Cl)cc3)ccc12
cell proliferation (BT549): 98.62 ± 0.82% | cell proliferation (CAL120): 98.85 ± 0.5% | cell proliferation (HCC1143): 99.53 ± 0.27% | cell proliferation (HCC1395): 99.99 ± 0.01% | cell proliferation (HCC153): 55.4 ± 11% | cell proliferation (HCC1806): 81.7 ± 5.8% | cell proliferation (HCC38): 99.02 ± 0.89% | cell proliferation (HCC70): 85.8 ± 9.3% | cell proliferation (Hs578-T): 98.75 ± 0.26% | cell proliferation (MB157): 71 ± 19% | cell proliferation (SUM149-PT): 82.6 ± 16% | cell proliferation (SUM159-PT): 99.951 ± 0.055%

CC(C)N(CCCNC(=O)Nc1ccc(C(C)(C)C)cc1)C[C@H]1O[C@@H](n2cc(Br)c3c(N)ncnc32)[C@H](O)[C@@H]1O
cell proliferation (BT549): 99.955 ± 0.014% | cell proliferation (CAL120): 98.5 ± 1.1% | cell proliferation (HCC1143): 99.74 ± 0.16% | cell proliferation (HCC1395): 99.977 ± 0.024% | cell proliferation (HCC153): 85.8 ± 4.9% | cell proliferation (HCC1806): 99.862 ± 0.055% | cell proliferation (HCC38): 99.891 ± 0.042% | cell proliferation (HCC70): 93.6 ± 4.6% | cell proliferation (Hs578-T): 96.1 ± 1.3% | cell proliferation (MB157): 89.1 ± 3.2% | cell proliferation (SUM149-PT): 76 ± 6.9% | cell proliferation (SUM159-PT): 99.997 ± 0.0024%

CC(C)Oc1ccc(-c2c[nH]cc2CN(C)CCO)cc1
cell proliferation (BT549): 97.58 ± 0.92% | cell proliferation (CAL120): 97.5 ± 1.6% | cell proliferation (HCC1143): 96.98 ± 0.82% | cell proliferation (HCC1395): 99.978 ± 0.011% | cell proliferation (HCC153): 61.5 ± 8.3% | cell proliferation (HCC1806): 81.7 ± 3.2% | cell proliferation (HCC38): 99.55 ± 0.37% | cell proliferation (HCC70): 97.3 ± 1.8% | cell proliferation (Hs578-T): 97.16 ± 0.64% | cell proliferation (MB157): 94.2 ± 3.9% | cell proliferation (SUM149-PT): 74 ± 11% | cell proliferation (SUM159-PT): 99.986 ± 0.014%
